# Algae TAG accum: increases triacylglycerol in Chlamydomonas reinhardtii. Chlamydomonas reinhardtii TAG, Nile Red fluorescence, 72 h. calls only at 10 µM (by protocol). 44,000 tested, 0.84% active; call rule not given here;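 also: hits raise Nile Red signal meaning more stored TAG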
# The depositor's hits bear a star; i = inactive; + = active, no number. The entries come from a sample that favours hits as a whole.
SMILES,Algae TAG accum
CC(CNC(=O)c1ccc(C(C)(C)C)cc1)CN(C)C (stereo not given),+
O=[N+]([O-])c1ccc(CN2CCN(C3CC4CCC3C4)CC2)cc1 (stereo not given),+
COc1ccc(Cc2cnc(NC(=O)Cc3ccccc3)s2)cc1,i
COc1ccc(Br)cc1C(=O)Nc1ccc(Cc2ccncc2)cc1,i
Cc1nc2ccc(NC(=O)Nc3ccc(N(C)C)cc3)cc2nc1C,i
CC(C)(C)c1ccc(OCCCCN2CCOCC2)cc1,+
COc1ccc(S(=O)(=O)Nc2ccc3c(c2)OCCO3)cc1,i
COc1ccc(CN2CCN(C)CC2)cc1OCc1ccccc1,i
CC1CCN(S(=O)(=O)c2ccc(NC(=O)c3cccc([N+](=O)[O-])c3)cc2)CC1,+
COc1cc(CN2CCN(C3CCN(Cc4ccccc4)CC3)CC2)cc(OC)c1O,i
O=C(Nc1ncc(Cc2ccc(F)cc2)s1)C1CCCO1 (stereo not given),i
Cn1c(SCC(=O)c2ccccc2)nc2c(c1=O)C1(CCCC1)Cc1ccccc1-2,i
O=C(NCc1ccco1)c1ccccc1[N+](=O)[O-],i
Cc1cc(OCCCCN2CCN(C)CC2)cc(C(C)C)c1,+
CN1CCC(N(C)Cc2cccc(Oc3ccccc3)c2)CC1,+
Cc1cc(Cl)ccc1OCCN1CCNCC1,i
CC(=O)Nc1ccc(S(=O)(=O)NCCSC2CCCCC2)cc1,i
COc1ccccc1NC(=O)c1ccc(Br)c(S(=O)(=O)N2CCCCC2)c1,i
O=C(c1ccc(CN2CCc3ccccc3C2)cc1)N1CCN(c2ccccc2F)CC1,+
O=[N+]([O-])c1ccc(N2CCN(Cc3ccsc3)CC2)cc1,i
c1ccc(C2CCC(N3CCN(Cc4ccncc4)CC3)CC2)cc1 (stereo not given),+
COc1ccc(Br)cc1C(=O)Nc1cccc(Cl)c1C,i
NS(=O)(=O)c1ccc(NC(=O)CCCc2ccccc2)cc1,i
COc1cc(C(=O)N2CCN(Cc3ccccc3F)CC2)cc(OC)c1OC,i
O=C(Nn1cnnc1)c1ccccc1I,i
SMILES,Algae TAG accum
O=C(Nc1ccc([N+](=O)[O-])cc1)c1ccccc1Cl,+
COc1ccc(NC(=O)COc2ccccc2Br)c([N+](=O)[O-])c1,i
Clc1cc(Cl)cc(Nc2nc(-c3ccccc3)cs2)c1,i
Cn1ncc([N+](=O)[O-])c1C(=O)O,i
COc1ccc(CNC2CCCC2)cc1OC,i
Cc1c(NC(=O)c2c(F)c(F)c(F)c(F)c2F)c(=O)n(-c2ccccc2)n1C,+
CN1C(=O)C(=O)C(=C(O)c2ccc(Br)cc2)C1c1ccccc1F (stereo not given),i
N=c1n(CCN2CCOCC2)c2ccccc2n1CC(O)c1ccc(Cl)c(Cl)c1 (stereo not given),i
C=CCNC(=O)C(C)N(c1ccc(OCC)cc1)S(C)(=O)=O (stereo not given),+
CC(C)CNC(=O)c1ccc(NC(=O)c2ccccc2Br)cc1,i
Cc1cc(OCc2nc(-c3cccnc3)no2)cc(C)c1Br,i
NC(=O)CSc1nc(-c2ccccc2)cc(=O)[nH]1,i
CC(=O)c1cccc(NC(=O)c2ccc(C)c(Cl)c2)c1,i
CC(C)C(=O)Nc1ccc(O)cc1C(=O)O,i
Clc1ccc(OCCCN2CCOCC2)cc1,i
COc1ccccc1N1CCN(C2CCN(Cc3cccc(F)c3)CC2)CC1,+
O=C(O)C(Cc1ccc(Cl)cc1)NS(=O)(=O)c1ccccc1 (stereo not given),i
Cc1cccc(OCCCCN2CCOCC2)c1,+
C=CCn1c(SCc2ccccc2)nc(O)c(CC)c1=O,i
C=CCc1cc(Cl)ccc1OCCN1CCN(C)CC1,+
COc1ccc(Cl)cc1-n1c(C)cc(C=O)c1C,i
C#CCN1C(=O)C(=O)c2cc(Br)ccc21,i
Cc1c(Cl)ccc(S(=O)(=O)NCCN2CCOCC2)c1Cl,i
CN(C)S(=O)(=O)c1ccc(C(=O)NC2CCCCCCC2)cc1,i
O=C(Cc1cccs1)Nc1ccc(C(=O)c2ccccc2)cc1NC(=O)Cc1cccs1,i
SMILES,Algae TAG accum
Cc1ccc(C(=O)Nc2ccncc2)cc1[N+](=O)[O-],i
Cc1ccc(OCC(O)CN2CCN(c3ccccc3)CC2)c(C)c1 (stereo not given),i
Cc1c(C(=O)Nc2ccccc2C(N)=O)cccc1[N+](=O)[O-],i
COc1ccc(-c2csc(C(C#N)=CNc3ccc(S(N)(=O)=O)cc3)n2)cc1OC,i
CN(C)CCNCC12CC3CC(CC(C3)C1)C2,i
CCOc1cccc(-c2nnc(NC(=O)Nc3ccccc3C)s2)c1,i
COc1ccc(C(=O)N2CCN(C3CCC(c4ccccc4)CC3)CC2)cc1OC (stereo not given),i
O=C(Nc1ccc(-c2nc3cccnc3o2)cc1)c1ccc([N+](=O)[O-])cc1Cl,i
COc1ccc(CNC2CCCCC2C)cc1 (stereo not given),i
CCN(CC)c1ccc(CN2CCN(C)CC2)cc1,i
Cc1cc(OCC(O)CN2CCN(c3ccccc3)CC2)ccc1C(C)C (stereo not given),i
COc1cc(C)c(S(=O)(=O)NCCN2CCOCC2)cc1C,i
CC(C(=O)NCc1ccc(Cl)cc1)N(c1ccccc1)S(C)(=O)=O (stereo not given),+
Cc1ccc2nc(NC(=O)C3CC3)sc2c1,+
COc1cc(CN2CCN(c3cccc(Cl)c3)CC2)cc(OC)c1O,i
COc1ccc(CN(C)C2CCCCC2)cc1,+
Cc1cc(OCC(=O)NC2CC(C)(C)NC(C)(C)C2)cc(C)c1Br,i
COc1ccc(CN(C)C2CCN(C)CC2)c(OC)c1OC,i
COc1cc(C=O)ccc1OCCCOc1cc(C)ccc1Cl,i
COc1ccc(CN2CCCC(O)C2)cc1C (stereo not given),i
c1ccc(N2CCN(CC3CCCCC3)CC2)cc1,+
O=c1c2cc3c(=O)n(CCCO)c(=O)c3cc2c(=O)n1CCCO,i
O=C(Nc1cccc(-c2nc3ccccc3[nH]2)c1)c1ccc([N+](=O)[O-])cc1,i
COc1ccccc1-c1cc(CC(C)C)nc(N)c1C#N,i
Cc1ccccc1OCC(=O)Nc1ccccc1[N+](=O)[O-],i
SMILES,Algae TAG accum
Cc1ccccc1OCCCCN1CCOCC1,+
Cc1oc(COc2ccc(C(=O)O)cc2)cc1C(=O)O,i
COc1ccc(C)cc1S(=O)(=O)Nc1ccc(Br)cc1,i
CC(C)NC(=O)c1ccccc1NC(=O)c1ccc(F)cc1,i
c1ccc(-c2ccccc2OCCCN2CCOCC2)cc1,i
Cc1cccc(C(=O)NCC(C)CN(C)C)c1 (stereo not given),i
O=C(c1ccccc1)N1CCN(C2C3CC4CC(C3)CC2C4)CC1 (stereo not given),i
O=C(Nc1ccc2oc(-c3cccnc3)nc2c1)c1ccncc1,i
CCCOc1ccc(N2C(=O)CC(N3CCN(C/C=C/c4ccccc4)CC3)C2=O)cc1 (stereo not given),i
